Holding throughout (assay): MAPPIT interaction score (arbitrary units); higher = stronger binary interaction signal, active = hit call of the paper
The target of one experiment is Mkk4. As to conditions: MAPPIT configuration: N-N; pair source set: DPIM.
Another experiment deals with Orai. As to conditions: MAPPIT configuration: N-N; pair source set: DPIM.
A further experiment deals with ND-ACP. The following applies: MAPPIT configuration: N-N; pair source set: Lit-BS-16.
Another experiment has as its target Mzt1. As to conditions: MAPPIT configuration: N-N; pair source set: RRS.
A further experiment deals with Mettl14. The following applies: MAPPIT configuration: N-N; pair source set: DPIM.
A further experiment addresses Rnmt. The following applies: MAPPIT configuration: N-N; pair source set: DPIM.
Another experiment has as its target Mpcp2. As to conditions: MAPPIT configuration: N-N; pair source set: Lit-BS-16.
The target in the next experiment is mod(mdg4). The following applies: MAPPIT configuration: N-N; pair source set: Lit-BS-16.
The target of another experiment is Naa30A. As to conditions: MAPPIT configuration: N-N; pair source set: Curagen_high_conf.

Experimental findings from the supplement of paper PMC10105736 are described below.

A number with no mark means an inactive call.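 How the source made its calls: active = MAPPIT score above the 99th percentile of random reference set scores in the same batch; inactive = at or below it.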
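Further: HEK293T cells with Epo stimulation, STAT-responsive firefly luciferase reporter, fold induction versus unstimulated cells divided by the larger fold induction of two negative controls lacking either bait or prey.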

B1: porin (protein)
chain: MAPPSYSDLGKQARDIFSKGYNFGLWKLDLKTKTSSGIEFNTAGHSNQESGKVFGSLETKYKVKDYGLTLTEKWNTDNTLFTEVAVQDQLLEGLKLSLEGNFAPQSGNKNGKFKVAYGHENVKADSDVNIDLKGPLINASAVLGYQGWLAGYQTAFDTQQSKLTTNNFALGYTTKDFVLHTAVNDGQEFSGSIFQRTSDKLDVGVQLSWASGTSNTKFAIGAKYQLDDDASVRAKVNNASQVGLGYQQKLRDGVTLTLSTLVDGKNFNAGGHKIGVGLELEA
On to B1, for which the results for the MAPPIT interaction score in the experiment with Mkk4 and in the experiment with Orai were 1.64 and 1.31, respectively.

B2: DENR (protein)
chain: MTNEDVGTNSVADRLQLGPREGVTYPIQMKYCGHCTMPIEYCEYYPEYEKCKEWLELHMPDDFERLKIEEEAAAADGTDDDKKRQKRGGKGLLRVKKKEDVPKRICVSRAARGKKKSVTVVTGLSTFDIDLKVAAKFFGTKFACGSSVTGDDEIVIQGDVKDDLFDVIPEKWAEIDEDVIEDLGDQKRT
For the molecule B2, the MAPPIT interaction score in the experiment with ND-ACP is 1.72.

B3: Ror (protein)
chain: MNKYSAFIVCISLVLLFTKKDVGSHNVDSRIYGFQQSSGICHIYNGTICRDVLSNAHVFVSPNLTMNDLEERLKAAYGVIKESKDMNANCRMYALPSLCFSSMPICRTPERTNLLYFANVATNAKQLKNVSIRRKRTKSKDIKNISIFKKKSTIYEDVFSTDISSKYPPTRESENLKRICREECELLENELCQKEYAIAKRHPVIGMVGVEDCQKLPQHKDCLSLGITIEVDKTENCYWEDGSTYRGVANVSASGKPCLRWSWLMKEISDFPELIGQNYCRNPGSVENSPWCFVDSSRERIIELCDIPKCADKIWIAIVGTTAAIILIFIIIFAIILFKRRTIMHYGMRNIHNINTPSADKNIYGNSQLNNAQDAGRGNLGNLSDHVALNSKLIERNTLLRINHFTLQDVEFLEELGEGAFGKVYKGQLLQPNKTTITVAIKALKENASVKTQQDFKREIELISDLKHQNIVCILGVVLNKEPYCMLFEYMANGDLHEFLISNSPTEGKSLSQLEFLQIALQISEGMQYLSAHHYVHRDLAARNCLVNEGLVVKISDFGLSRDIYSSDYYRVQSKSLLPVRWMPSESILYGKFTTESDVWSFGVVLWEIYSYGMQPYYGFSNQEVINLIRSRQLLSAPENCPTAVYSLMIECWHEQSVKRPTFTDISNRLKTWHEGHFKASNPEM
Regarding B3, in the experiment with Mzt1, the MAPPIT interaction score was -0.491.

B4: Hsp23 (protein)
chain: MANIPLLLSLADDLGRMSMVPFYEPYYCQRQRNPYLALVGPMEQQLRQLEKQVGASSGSSGAVSKIGKDGFQVCMDVSHFKPSELVVKVQDNSVLVEGNHEEREDDHGFITRHFVRRYALPPGYEADKVASTLSSDGVLTIKVPKPPAIEDKGNERIVQIQQVGPAHLNVKENPKEAVEQDNGNDK
For B4, the MAPPIT interaction score with Mettl14 is 1.35; with Rnmt it was 1.27.

B5: 4E-T (protein)
chain: MDTSKISARYSKVDLLALRYEGKSRQRPQCSTRLELQTLGFWKINLNTAALTVSSAYSNQNKNRLSPEADNSSLICSNSSSISSRRAMRNRERANNYYQRFVPTDSLLISGEDKDKDALSHGQPYKLNIIDHRSISSSHLMPAFAKRRFVISKGSNSEESNEGINTCASKGKAASSPSRKGSELDTAETCLNFVQPDHDQCMSSSPTFSTSRQERRIGSGRLLPRSDNWDYKNEKTVEASIENEKETSPNGSGSTSSLNQHNQSQHRSRTFSGRLVERVPEVTDRRFQYDSKKSFDRQGINNRRISGKEPFSTQSRSKRGNSYLIHEEPEWFSAGPKSQLETIDLHGFEDLEKNEERSVTEDKNNQIQQLDKNLDAQASKDEASMRNSNDSLNFREVIPSDEKKHTDENVVTSIQNSTDLGHPNKNKPIQMQPSQNPESEFNFDAFLNMHPLDNSVLSNDETGKSDSKGTSRFSRWFRQKEAANNNEFPGFRESHAQEKRGIPSVKDLEAQMIKVDMRTDLINPIAGSLCQTVQMEKPIARDTEAFKKLLQQLGSQARQHHPCNDDCRTINLSNIANHVHLESKLHQKINDGHLQQPELSVNVPTMPTSSHVFLQKRLEIQHLIQRLHCGDVSHDFLEKELDNPSTPAATKDVIATVLNEYSHSKRNPVVTGDPNIFTQQSFLQPQSVHQHYSQELHSQNTANHTINQLISHGNSPTPLAFTPTSVLRKMTADKDTQSPSTYCQNPQYHVHQQNAKQVGTRENVLEPQLTATMAVQPRMILGGGNFAIGQNNQHLSPNMSQSRNQQVLKWTSGNMQMVHGKTFGRPILKGGLNSMPHSNSALPFTAHKIEMQPIHQPHLQQQQHRFKAVQSVESNLNTESVHQNITSPVGWHQLYMQHQQQHHHTRQQLSQRVIYGEMHRQSNPQMSPPVPGFSDSSDSGNVIKANSLTSPSYQRDERISSPTNQLAQWFSPELLAKASAGKLPLLNVNQALSLEEFERSIQHSSGVVHN
With B5, the results for the MAPPIT interaction score with Mpcp2 and in the experiment with mod(mdg4) were 0.135 and -0.246, respectively.

B6: Naa35 (protein)
chain: MYPSTLPAEADPSTMNGSSVAEPPDFQAATAAAAAAARASSLEQDEWSVGECGFLDPDVQRTMRSGSAAEDITQYPMHGWVDVTKEFHDACAELQPGELAQDMLFGLFEAMSAIEIMDPKMDVGMGFDKQDLPPPSFEAAIATGAIKLDDLTPSELIGIYDALFSCLVSWLEGNSMDQVLFTCLYLHAPAQIKDKALRVFCTAVRNLIVVIKKIIAVAAVNEEEDFQLYGNSALLAAEKAQPATVYSSLKDVEDELIRKCKKLTSTEDWMAVVHRLRFMRHLFQVIYHVEQMASNDTVDDKVDIYKILLVASEMLPGIRNTLDRGTQPEKGSDAPNPMGFSPRIHDRSQPPAFPRSIKIRDRPSSYQFLEEMISRFKYACKVTKYKDYYSALNFFIEYSKKSGQCILSRSVLQTLFSANMRMAHGKLPMKQFLRHSVQVFNSPPVLNAKHPVAADPKVQQHLENFFRYCINMNTFTQFIRICGFNRARQRDKLARLIENFDTIQVDAARLDSMMNQLANERAMEGNEPMATALKHSTHFSTWVLYNCFRAMLIFLMSGFELELYAVHEFLYIYWYPYEFLIGFLVSALTRTENILLAQEEYAEHQSKTQSGGSGAAKNRKAAKPKKNKKTQRPYRAEIVFYHALLSLCGGMYKAMGALTKDGRVRLPLSKFDNEEIRYNRRFLPFATLTSPPPVSYAEFKNVREHMMRHSVEDLYTYAAKHFDQARNVLESIQNPDQEMLDLLQIARTNFVVMNVLARGHQKEVKRQPEFDFSKHSYFPIIKLK
Consider B6, for which the MAPPIT interaction score in the experiment with Naa30A is 3.72 (active).
